# According to the supplement of paper PMC12636033:
# ± gives the standard deviation of the averaged measurements. The full ranking holds about 33,000 sequences; the median of “E-score (rank enrichment, -0.5 to 0.5)” is about -0.0043, and the highest 2% start at about 0.24. Only a selection was taken, and the highest values are over-represented in it overall.
# Test system: 2Sp-muMax20 (muMax20 with two 2,6-bis(methyl)pyridine Cys staples)
# Assay: PBM 8-mer E-score (E-score (rank enrichment, -0.5 to 0.5)); higher = stronger preferential binding
# Description: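 Protein binding microarray (universal PBM chip covering all 10-mers in fixed probe flanks) with chemically synthesized human Max(13-93) bHLH-LZ analogs (not full-length Max) bearing noncanonical residues (hArg, Tha, Aib, Nle at 65) and aromatic Cys staples. Read-out per 8-mer (and its reverse complement): E-score (rank-based enrichment, -0.5 to 0.5) and Z-score of median probe intensity.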
row,Sequence,PBM 8-mer E-score
1,AGCATGCC,0.0906 ± 0.028
2,CAATGGCG,0.02 ± 0.0014
3,CCCCTTCC,-0.00527 ± 0.1
4,GGATTACC,0.0419 ± 0.024
5,AATTGGGC,0.183 ± 0.034
6,CTTCTTAA,0.126 ± 0.15
7,GGCTGGGA,-0.0185 ± 0.052
8,AGTGTCGG,-0.166 ± 0.11
9,ACATGTCC,0.151 ± 0.033
10,AGGTGGCA,-0.0941 ± 0.015
11,CATGTTTA,0.24 ± 0.056
12,GGCGCGTA,0.126 ± 0.013
13,AGTGGAAA,0.185 ± 0.0052
14,CCGAATAA,0.0378 ± 0.031
15,TGAACGAA,0.0338 ± 0.048
16,ACATATAC,0.158 ± 0.072
17,AGCTAGAC,-0.14 ± 0.029
18,AACTTTAA,0.0575 ± 0.063
19,ATAGTAAT,0.19 ± 0.084
20,GGGGGGGA,-0.1747 ± 0.00091
21,AATTATGC,0.202 ± 0.025
22,AGCACCGA,-0.129 ± 0.026

row,Sequence,PBM 8-mer E-score
1,CAGTCATG,0.0672 ± 0.14
2,AAATCGTG,0.0374 ± 0.006
3,CCGTTACA,0.0269 ± 0.097
4,ATACATAA,0.0924 ± 0.008
5,AAATATAT,0.3135 ± 0.00093
6,ATAATTAG,0.289 ± 0.006
7,CTATGAGC,-0.0207 ± 0.088
8,GGGGCAAA,0.0419 ± 0.059
9,ATAAAACG,0.145 ± 0.057
10,CCGTGGTA,-0.156 ± 0.15
11,AATCTATA,0.147 ± 0.091
12,ACGCCTTC,-0.0956 ± 0.053
13,CGGGTACC,-0.168 ± 0.059
14,CGATAAGC,-0.0518 ± 0.16
15,CCCAACAA,0.177 ± 0.0058
16,CGACATCG,-0.164 ± 0.033
17,ATAAATTA,0.303 ± 0.049
18,AGGGTGGG,0.245 ± 0.073
19,AGCCCATA,0.238 ± 0.035
20,ACGTGGAT,0.2668 ± 0.0015
21,GTCTGGAA,-0.0499 ± 0.016
22,ATGTGAAC,0.119 ± 0.0064

row,Sequence,PBM 8-mer E-score
1,ACTCTAGC,-0.0888 ± 0.0064
2,AACTGATG,-0.0947 ± 0.093
3,CCACACTA,0.261 ± 0.026
4,GACATAAC,0.146 ± 0.026
5,CTCTTAGA,-0.116 ± 0.051
6,AATCACAT,0.27 ± 0.019
7,AATTAGTC,0.0516 ± 0.035
8,CTTGTATC,0.141 ± 0.019
9,CCATATGC,0.134 ± 0.054
10,GATTACGA,0.0561 ± 0.094
11,CTCGGTGC,-0.163 ± 0.12
12,ATGCATAA,0.114 ± 0.045
13,CACGCGAG,0.26 ± 0.025
14,CAAAACCA,0.218 ± 0.056
15,GATTGGGC,-0.0399 ± 0.037
16,AGGCGAAA,-0.0363 ± 0.041
17,ATATAAAA,0.3008 ± 0.00046
18,ACATGTCT,0.251 ± 0.006
19,CCTCAAGA,0.175 ± 0.069
20,TTATTCAA,0.133 ± 0.037
21,AGCGGGGC,-0.0319 ± 0.078
22,CAGGCATA,0.0998 ± 0.023

row,Sequence,PBM 8-mer E-score
1,AGTATACA,0.218 ± 0.026
2,CAACCCAA,0.0124 ± 0.094
3,AATAAAAG,0.25 ± 0.074
4,CTGTACAA,0.0666 ± 0.029
5,AGCATGCA,0.301 ± 0.023
6,TAACGTGA,0.093 ± 0.036
7,ACTACTAG,0.261 ± 0.086
8,TTAATTAA,0.303 ± 0.081
9,GATTAACA,0.174 ± 0.046
10,ATTTGTTA,0.228 ± 0.064
11,AACGGCCT,0.275 ± 0.0083
12,CCAGCAGA,-0.0671 ± 0.018
13,AAGGTCAT,-0.149 ± 0.0067
14,ATGATACA,0.274 ± 0.042
15,TAAGACGA,0.118 ± 0.035
16,ACCGCGTC,-0.0765 ± 0.041
17,CGCCCCAA,0.3051 ± 0.0025
18,TCGGAGAA,-0.136 ± 0.017
19,CACGTGCC,0.405 ± 0.0045
20,ATACTAAA,0.145 ± 0.13
21,GTACATAA,0.171 ± 0.011
22,ATAGTTGA,0.121 ± 0.077

row,Sequence,PBM 8-mer E-score
1,CTTCTTTC,-0.118 ± 0.046
2,GCCTGCAA,-0.0187 ± 0.071
3,CCCACTGA,0.0382 ± 0.01
4,CTAAATTA,-0.0028 ± 0.045
5,AGCCGGTG,-0.254 ± 0.045
6,TTACATAA,0.259 ± 0.0094
7,CACGGCCC,-0.216 ± 0.024
8,ATGATAGC,0.278 ± 0.023
9,CCTGCCAC,-0.0854 ± 0.043
10,AGATGCCG,-0.118 ± 0.13
11,AGCCTCTG,-0.079 ± 0.05
12,ACATGGGG,0.246 ± 0.072
13,CAGAGGCC,-0.0446 ± 0.062
14,CCTCAGGA,-0.147 ± 0.12
15,CTATGTGA,0.148 ± 0.044
16,GCCCGGGA,-0.254 ± 0.03
17,AAAATGCC,-0.0688 ± 0.037
18,ATGGGGTC,0.0299 ± 0.041
19,AACCCCCA,-0.297 ± 0.061
20,CAGAAAAG,0.0222 ± 0.11
21,ACGCACAA,0.0234 ± 0.071
22,AGCATGCT,0.332 ± 0.036
